Measurements as given in PubChem BioAssay (NCATS).
Inconclusive results are not listed. A call without a number means that no potency is given here. Calls of active or inactive are those of the source. Calls follow the shape of the dose curve; as a rule, active = well fitted curve in the direction sought with a large enough effect; inconclusive = small, poorly fitted or top-dose-only effect, or another doubt; inactive = no such curve, though single readings can be large; an effect the other way counts as inactive or inconclusive.

system: not listed separately; experiment: Primary qHTS for inhibitors of La Crosse Virus (LACV) - induced cell death in SH-SY5Y cells (AID 1508616); settings: SH-SY5Y LACV cytopathicity rescue, ATP luminescence, 6 d; series mostly up to 9.63 µM; also: potency is read from the fitted curve at half-maximal effect
Outline: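 SH-SY5Y cells (6000/well) plated 24 h, then given compounds by pin transfer and LACV at 0.01 MOI for 6 days at 37C. Viability measured by ATPLite luminescence, normalized to infected DMSO and uninfected DMSO.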

Compound | Potency
CCCCCCCC/C=C\CCCCCCCC(=O)NCCO | inactive
N#C/C(=C\c1ccc(O)c(O)c1)C(=O)c1ccc(O)c(O)c1 | inactive
CN1CCc2cc(O)c(O)cc2C(c2ccccc2)C1 (stereo not drawn) | inactive
COc1cc2nc(N3CCN(C(=O)OCc4ccccc4)C(C(=O)NC(C)(C)C)C3)nc(N)c2cc1OC (stereo not drawn) | inactive
Clc1ccc(N2CCN(Cc3c[nH]c4ncccc34)CC2)cc1 | inactive
NC(=O)C(=O)O | inactive
O=Nc1ccc2oc(=O)ccc2c1 | inactive
O=C(O)c1cc(=O)c2c(Cl)cc(Cl)cc2[nH]1 | inactive
N=C(N)SCCc1ccc(CCSC(=N)N)cc1 | inactive
CN(C)c1ccc(/C=C2\C(=O)Nc3ccccc32)cc1 | inactive
COc1ccccc1N1CCN(CCN(C(=O)c2ccc(I)cc2)c2ccccn2)CC1 | inactive
COc1ccc(NC(=O)/C=C/c2ccc(Cl)cc2)cc1 | inactive
CO/N=C(\C(=O)N[C@@H]1C(=O)N2C(C(=O)O)=C(COC(C)=O)CS[C@H]12)c1csc(N)n1 | inactive
COc1ccccc1N1CCN(CCCCNS(=O)(=O)c2cccc3c(N(C)C)cccc23)CC1 | inactive
O=C(O)CC1CCCc2ccccc2C1O (stereo not drawn) | inactive
Cn1cc(C2=C(c3ccc(Cl)cc3Cl)C(=O)NC2=O)c2ccccc21 | inactive
C[N+](C)(C)CCOP(=O)(O)OP(=O)([O-])OC[C@H]1O[C@@H](n2ccc(N)nc2=O)[C@H](O)[C@@H]1O | inactive
Clc1ccc(N2CCN(Cc3cc4ccccn4n3)CC2)cc1 | inactive

Compound | Potency
OCC1O[C@H]([S-])[C@H](O)[C@@H](O)[C@@H]1O.[Au+] (stereo partly drawn) | inactive
COc1cc(OC)c(/C=C2/C(=O)Nc3ccccc32)c(OC)c1 | 891 nM (active)
CCC1C(=O)OCC1Cc1cncn1C (stereo not drawn) | inactive
Oc1cc2c(cc1O)CN(C(=S)NCCc1ccc(Cl)cc1)CCC2 | 2240 nM (active)
O=C(/C=C/c1ccc(O)c(O)c1)OCCc1ccccc1 | 631 nM (active)
NCC1OC(O[C@H]2[C@H](O)[C@@H](OC3C(O)C(N)CC(N)C3OC3OC(CO)C(O)C(O)C3N)O[C@@H]2CO)C(N)C(O)C1O (stereo partly drawn) | inactive
CN1CCc2cccc3c2C1Cc1ccc(O)c(O)c1-3 (stereo not drawn) | inactive
NC[C@H]1O[C@@H](n2cnc3c(N)ncnc32)[C@H](O)[C@@H]1O | inactive
NC(=S)c1ccc[n+]([C@@H]2O[C@@H](COP(=O)([O-])OP(=O)(O)OC[C@H]3O[C@@H](n4cnc5c(N)ncnc54)[C@H](OP(=O)(O)O)[C@@H]3O)C(O)C2O)c1 (stereo partly drawn) | inactive
CN1CC(=O)N/C1=N/C(=O)Nc1cccc(Cl)c1 | inactive
COc1cccc(OC)c1OCCNCC1COc2ccccc2O1 (stereo not drawn) | inactive
CN(C)C(N)=NCCC[C@H](N)C(=O)O | inactive
CCCN(CC1CC1)c1nc(C)nc(Nc2c(Cl)cc(Cl)cc2Cl)c1Cl | inactive
CSc1ccccc1N1CCN(CCCCCC(=O)NC2CCCc3ccccc32)CC1 (stereo not drawn) | inactive
Cc1cc(NC(=O)Nc2ccc3c(ccn3C)c2)sn1 | inactive
Nc1nc(Cl)nc2c1ncn2[C@@H]1O[C@H](CO)[C@@H](O)[C@H]1O | inactive
Cc1nc2sccn2c(=O)c1CCN1CCC(=C(c2ccccc2)c2ccc(F)cc2)CC1 | inactive

molecular target: Calcium and integrin-binding protein 1 (Homo sapiens) (UniProt Q99828); experiment: Validation qHTS for Identification of Calcium Integrin Binding protein 1 (CIB1) Competitor (AID 1508618); settings: CIB1-GST / FITC-alphaIIb peptide fluorescence polarization; series mostly up to 114 µM
Sequence (Q99828 whole entry, looked up): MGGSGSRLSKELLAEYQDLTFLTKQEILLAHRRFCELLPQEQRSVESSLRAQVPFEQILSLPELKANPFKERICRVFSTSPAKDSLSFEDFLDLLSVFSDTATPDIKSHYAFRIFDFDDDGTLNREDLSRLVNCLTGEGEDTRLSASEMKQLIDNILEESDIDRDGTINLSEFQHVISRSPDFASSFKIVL
Outline: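 CIB1-GST (1 uM final) in 5 mM HEPES pH 7.4, 125 mM NaCl, 5 mM CaCl2, 0.01% Tween20 was preincubated 15 min at room temperature with compound (up to 114 uM), then FITC-alphaIIb peptide (100 nM) added for 15 min; fluorescence polarization read.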

Compound | outcome
CCCCCCCC/C=C\CCCCCCCC(=O)NCCO | inactive
N#C/C(=C\c1ccc(O)c(O)c1)C(=O)c1ccc(O)c(O)c1 | inactive
Clc1ccc(N2CCN(Cc3c[nH]c4ncccc34)CC2)cc1 | inactive
NC(=O)C(=O)O | inactive
O=Nc1ccc2oc(=O)ccc2c1 | inactive
O=C(O)c1cc(=O)c2c(Cl)cc(Cl)cc2[nH]1 | inactive
CN(C)c1ccc(/C=C2\C(=O)Nc3ccccc32)cc1 | inactive
COc1ccc(NC(=O)/C=C/c2ccc(Cl)cc2)cc1 | inactive
CO/N=C(\C(=O)N[C@@H]1C(=O)N2C(C(=O)O)=C(COC(C)=O)CS[C@H]12)c1csc(N)n1 | inactive
O=C(O)CC1CCCc2ccccc2C1O (stereo not drawn) | inactive
Cn1cc(C2=C(c3ccc(Cl)cc3Cl)C(=O)NC2=O)c2ccccc21 | inactive
C[N+](C)(C)CCOP(=O)(O)OP(=O)([O-])OC[C@H]1O[C@@H](n2ccc(N)nc2=O)[C@H](O)[C@@H]1O | inactive
Clc1ccc(N2CCN(Cc3cc4ccccn4n3)CC2)cc1 | inactive
COc1cc(OC)c(/C=C2/C(=O)Nc3ccccc32)c(OC)c1 | inactive
CCC1C(=O)OCC1Cc1cncn1C (stereo not drawn) | inactive
Oc1cc2c(cc1O)CN(C(=S)NCCc1ccc(Cl)cc1)CCC2 | inactive
O=C(/C=C/c1ccc(O)c(O)c1)OCCc1ccccc1 | inactive
NCC1OC(O[C@H]2[C@H](O)[C@@H](OC3C(O)C(N)CC(N)C3OC3OC(CO)C(O)C(O)C3N)O[C@@H]2CO)C(N)C(O)C1O (stereo partly drawn) | inactive
CN1CCc2cccc3c2C1Cc1ccc(O)c(O)c1-3 (stereo not drawn) | inactive
NC[C@H]1O[C@@H](n2cnc3c(N)ncnc32)[C@H](O)[C@@H]1O | inactive
NC(=S)c1ccc[n+]([C@@H]2O[C@@H](COP(=O)([O-])OP(=O)(O)OC[C@H]3O[C@@H](n4cnc5c(N)ncnc54)[C@H](OP(=O)(O)O)[C@@H]3O)C(O)C2O)c1 (stereo partly drawn) | inactive
CN1CC(=O)N/C1=N/C(=O)Nc1cccc(Cl)c1 | inactive
COc1cccc(OC)c1OCCNCC1COc2ccccc2O1 (stereo not drawn) | inactive
CN(C)C(N)=NCCC[C@H](N)C(=O)O | inactive
CCCN(CC1CC1)c1nc(C)nc(Nc2c(Cl)cc(Cl)cc2Cl)c1Cl | inactive
CSc1ccccc1N1CCN(CCCCCC(=O)NC2CCCc3ccccc32)CC1 (stereo not drawn) | inactive
Cc1cc(NC(=O)Nc2ccc3c(ccn3C)c2)sn1 | inactive
Nc1nc(Cl)nc2c1ncn2[C@@H]1O[C@H](CO)[C@@H](O)[C@H]1O | inactive
